Screening data as filed in PubChem BioAssay.
TDP1 cell noCPT: qHTS for Inhibitors of human tyrosyl-DNA phosphodiesterase 1 (TDP1): qHTS in cells in absence of CPT. AID 686978, 2013. DT40 Tdp1-/- hTDP1 cells, no CPT, ATP luminescence, 48 h. Potency, µM (highest dose often 46.2 µM), inactives show at the top dose activity change, negative = growth inhibition, actives largely listed as inhibitors. actives 15% (n = 420,000); note: % is set by controls: 0 for no effect and ±100 for the full control effect; nearly all actives have a fitted effect of over 55% in size
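Chicken DT40 Tdp1-/- cells complemented with human TDP1, screened without camptothecin (DMSO vehicle only), 400 cells/well. Compounds pin-transferred, cells incubated at 37 °C for at least 48 hr. Growth read as ATP-dependent luminescence (CellTiter-Glo, 30 min at RT).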
HT1080NT lethal: kills 2HG-producing HT-1080-NT fibrosarcoma cells; Potency, µM (doses to about 46.1 µM), for the others: top-dose activity, negative = less viability, actives largely listed as cytotoxic; AID 686970; actives 1.6% (n = 360,000); HT-1080-NT fibrosarcoma viability, CellTiter-Glo ATP luminescence, 48 h;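 note: NT is the 2HG producing partner of a matched IDH1 knockdown line; 0% = DMSO-treated cells and -100% = media-only wells without cells; nearly all actives have a fitted effect of over 55% in size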
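Fibrosarcoma NT cells, 750 per well in 5% FBS RPMI, were exposed to compound for 48 hours. Viability: CellTiter-Glo luminescence.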
TDP1 cell CPT: growth inhibition of DT40 Tdp1-/-;hTDP1 cells with camptothecin (screen for TDP1 inhibitors); chicken DT40 Tdp1-/-;hTDP1 cells + 20 nM CPT, ATP luminescence, 48 h; Potency, µM (titrated, usually from 46.2 µM), for the others: at the top dose activity change, negative = growth inhibition, actives largely listed as inhibitors; actives 12% (n = 420,000); AID 686979; note: % is set by controls: 0 for no effect and ±100 for the full control effect; nearly all actives have a fitted effect of over 55% in size
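Chicken DT40 Tdp1-/- cells stably complemented with human TDP1 were seeded at 400 cells/well in medium containing 20 nM camptothecin, exposed to pin-transferred compounds, and grown at 37 °C for at least 48 hr. Viability was read as ATP luminescence.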
HT1080 IDH1KD tx: HT-1080 IDH1 knockdown cell toxicity (counter line) | HT-1080 IDH1 knockdown viability, ATP luminescence, 48 h | Potency, µM (top dose mostly 46.1 µM), for inactives: at the top dose activity, negative = toxicity, most hits filed as cytotoxic | actives 2% (n = 360,000) | AID 686971;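 note: 0% = DMSO wells and -100% = cell-free medium wells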
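CellTiter-Glo luminescence after 48 h compound exposure at 37 degrees C of IDH1-knockdown HT-1080 cells in 5% FBS RPMI. %Activity scaled between DMSO wells and cell-free media wells, with curves fitted and assigned curve classes.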
TGFb SMAD3 inh: TGF-b pathway inhibition; HepG2 CAGA-GFP TGF-b/SMAD3 reporter, GFP fluorescence, 18 h; TGF-beta stimulated, 500 pg/mL final; Potency, µM (doses to about 46.1 µM), inactives show at the highest dose activity, negative = inhibition, most hits filed as inhibitors; actives 1.2% (n = 410,000); note: % is set by controls: 0 for no effect and ±100 for the full control effect; nearly all actives have a fitted effect of over 65% in size
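Inhibition was scored as loss of TGF-beta-induced (500 pg/mL final, 18 hours, 37 degrees C) GFP in HEPG2 cells carrying a CAGA-GFP reporter, in DMEM with 1% FBS. Well GFP was summed per cell; Activity was normalised to unstimulated and stimulated DMSO wells, then concentration-response fitting.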
HepG2 viability: kills HepG2 cells in TGF-b inhibitor counter-screen. HepG2 CAGA-GFP viability, ATP luminescence, 18 h. Potency, µM (titrated, usually from 46.1 µM), inactives show at the highest dose activity change, negative = cytotoxicity, actives largely listed as cytotoxic. actives 0.76% (n = 410,000). AID 588856
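CellTiter-Glo luminescence gave cytotoxicity after 18 hours at 37 degrees C. The cells were HepG2 CAGA-GFP in 1% FBS DMEM, stimulated with 500 pg/mL TGF-beta after compound addition. %Activity was normalised to no-cell wells (complete cell-killing) and DMSO (no toxicity), and curves were fitted and classified.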
An asterisk follows results filed as active; ? = inconclusive; / = no result shown. Hits are enriched below; roughly 17% of the tested compounds scored in any of these assays. Calls come from the whole dose curve; as a rule, active = well fitted curve in the direction sought with a large enough effect; inconclusive = small, poorly fitted or top-dose-only effect, or another doubt; inactive = no such curve, though single readings can be large; an effect the other way counts as inactive or inconclusive. Potency is the fitted concentration of half-maximal effect.

SMILES | TDP1 cell noCPT | HT1080NT lethal | TDP1 cell CPT | HT1080 IDH1KD tx | TGFb SMAD3 inh | HepG2 viability
CNC(=O)c1cc(C(=O)c2ccc(F)cc2C(F)(F)F)c[nH]1 | ? | -0.9% | ? | -9.7% | -2.5% | -6.3%
COc1cc2c(cc1OC)CN(C(=O)/C=C/c1ccc([N+](=O)[O-])cc1)CC2 | 16.4µM* | 13.9% | 18.4µM* | -4.2% | -0.4% | -4.0%
Cc1[nH]nc(-c2ccc(O)cc2O)c1-c1ccc(Cl)cc1 | ? | 1.1% | ? | -29.4% | ? | -45.3%
COc1cc(OC)c2c(-c3ccccc3)cc(=O)oc2c1C(CC(=O)N1CCCC1)c1ccc2c(c1)OCO2 (stereo unspecified) | 20.6µM* | -10.3% | ? | -13.9% | ? | 6.5%
Cc1ccc(S(=O)(=O)CCC(=O)Nc2ccccc2C)cc1 | 23.1µM* | -0.1% | ? | 3.0% | 6.3% | -0.1%
COc1ncc2nc(-c3cc(F)cc(F)c3)c(=O)n(-c3ccccc3)c2n1 | -31.0% | / | -1.1% | / | / | /
CCOC(=O)c1cc(-c2ccc(C)cc2)n(CC(=O)Nc2cc(C)ccc2C)c1C | 14.6µM* | / | 20.6µM* | / | 3.3% | -11.5%
CCOC(=O)c1cc2c(C)n(-c3ccc(OCC)cc3)c(C)c2ccc1=O | 14.6µM* | -19.4% | 25.9µM* | -18.8% | ? | -37.4%
CC1=CC(C)(C)NC(=S)N1c1ccc(C)cc1C | ? | -33.8% | ? | 0.6% | -9.2% | -55.0%
CCCCCn1c(=O)[nH]c2cc(C(=O)NCc3ccc4c(c3)OCO4)ccc2c1=O | -16.1% | 10.0% | -8.7% | 14.6% | 8.9% | -25.9%
CC1CCN(CC(O)CN2c3ccccc3Sc3ccccc32)CC1 (stereo unspecified) | 18.4µM* | -2.4% | ? | 11.3% | 24.3% | 10.5%
CCN(CC)CCC(c1cc(OC)c(OC)c(OC)c1)c1c(OC)cc(OC)c2ccc(=O)oc12 (stereo unspecified) | ? | -6.4% | ? | 0.5% | -4.2% | -25.0%
O=C(NC(=S)Nc1nc2ccccc2s1)c1cccs1 | 18.4µM* | -1.0% | 16.4µM* | -0.8% | -13.0% | -31.3%
CCN1CCN(c2ncnc3scc(-c4ccc(OC)cc4)c23)CC1 | -18.1% | -0.9% | -27.8% | -18.3% | 0.0% | -9.0%
CC(C)CNC(=O)C1(C)CCCCCN1Cc1ccccc1-c1ccccc1 (stereo unspecified) | ? | ? | ? | ? | ? | -93.5%
Cc1ccc(C2CC(=O)C=C(NCC(C)C)C2)cc1 (stereo unspecified) | 20.6µM* | -1.2% | ? | -5.2% | 2.8% | -7.6%
Cc1cc(C)cc(N2CCCn3c2nc2c3c(=O)n(CCN3CCOCC3)c(=O)n2C)c1 | ? | -1.7% | -29.7% | 3.0% | -1.7% | -1.5%
COc1ccc(CNC(=O)c2ccc(-c3nc(CS(=O)c4ccc(C)cc4)c(C)o3)cc2)cc1 (stereo unspecified) | ? | / | ? | / | ? | -26.2%
CC(=O)c1cccc(NC(=O)C2Cc3c(-c4ccc5c(c4)OCO5)ccnc3O2)c1 (stereo unspecified) | 11.6µM* | -5.1% | 13µM* | -25.4% | 4.6% | -39.3%
CC(=O)Nc1ccc(N=Nc2ccc(O)cc2)cc1 | ? | ? | 14.6µM* | -0.6% | -2.0% | 6.0%
Cc1cc2ncn(S(=O)(=O)c3ccc(S(N)(=O)=O)cc3)c2cc1C | -36.1% | 7.3% | -12.6% | -2.5% | 3.8% | -1.3%
CCCCCCSc1ccc(-c2nc3ccc(C)cn3c2NCc2ccccc2)cc1OC | 18.4µM* | -24.0% | 16.4µM* | ? | ? | -46.7%
Cc1ccc(-c2csc(C(O)c3ccc(F)c(F)c3)n2)cc1C (stereo unspecified) | ? | ? | ? | 20.6µM* | ? | -59.7%
CCNc1ncc2nc(-c3ccc(OC)cc3)c(=O)n(Cc3cccc(OC)c3)c2n1 | -5.9% | / | -5.3% | / | / | /
Cc1c(C(=O)N2CCCCC2C)sc2ncnc(N3CCc4ccccc4C3)c12 (stereo unspecified) | 13µM* | 7.7% | ? | -6.0% | -25.0% | -13.6%
SMILES | TDP1 cell noCPT | HT1080NT lethal | TDP1 cell CPT | HT1080 IDH1KD tx | TGFb SMAD3 inh | HepG2 viability
CC1CCCC(NC(=O)COC(=O)c2n[nH]c3ccccc23)C1C (stereo unspecified) | ? | -7.6% | ? | 0.1% | -2.6% | -22.9%
O=C(O)CC1c2ccccc2CCN1C(=O)Nc1cc(Cl)ccc1Cl (stereo unspecified) | 20.6µM* | / | 20.6µM* | / | 29.3% | 10.4%
CCCCc1ccc(NC(=O)CSc2nc(=O)n3cc(C)ccc3n2)cc1 | ? | -16.1% | ? | -14.6% | -8.7% | -18.2%
COc1cc2ccccc2cc1C(=O)N1CCN(c2nc3ccc(F)cc3s2)CC1 | 14.6µM* | / | 16.4µM* | / | ? | -20.3%
COc1ccc(C2=CC(=O)OC3(CCCCC3)O2)cc1 | ? | 5.8% | -18.6% | 10.0% | 7.6% | 1.0%
Clc1cccc(-c2ccc(CNCCSc3nnnn3-c3ccccc3)o2)c1 | ? | / | ? | / | -23.9% | -22.5%
COc1ccc(-c2n[nH]c(C)c2-c2ccc(Cl)cc2)c(O)c1OC | ? | -24.6% | ? | ? | -7.3% | 17.8µM*
CC(=O)N/C(=C\c1ccccc1)C(=O)Nc1ccccc1C | -4.8% | -0.4% | 8.2% | 7.7% | 0.0% | -7.8%
Cc1nc(C(=O)NNC(=O)c2ccc(Cl)cc2)c(C(F)(F)F)o1 | ? | -14.2% | ? | ? | -12.7% | -31.2%
COc1ccc(OC)c(NC(=O)COc2coc(CN3CCCc4ccccc43)cc2=O)c1 | ? | -15.6% | ? | ? | -14.3% | -0.6%
COc1ccccc1CN1COc2ccc3c(oc(=O)c4ccccc43)c2C1 | 23.1µM* | / | ? | / | 4.0% | -24.0%
Cc1ccc(C(=O)N2CCN(Cc3ccccc3)CC2)o1 | -2.4% | -3.6% | -6.4% | -1.9% | -10.3% | -5.8%
C/C(=N\NC(=O)c1csc(C)c1C)c1ccco1 | 20.6µM* | -8.7% | 10.3µM* | -1.9% | -7.5% | -21.6%
CCCNC(=S)N1CCC(C(=O)c2ccc(F)cc2)CC1 | 16.4µM* | -0.5% | 14.6µM* | -23.4% | -4.9% | -1.4%
O=C(NCCNC1CCC(c2ccccc2)CC1)c1ccc(F)cc1 (stereo unspecified) | ? | 20.6µM* | ? | ? | ? | -43.5%
COc1cccc(C(=O)Nc2cc3c(cc2N2CCCC2)n(C)c(=O)n3C)c1 | ? | 6.4% | ? | -2.2% | -10.7% | 0.2%
